The list is not random: actives were taken first. Their share in the collection is about 2.8%.
Furin inh = human furin inhibition. inhibition, % at 20 µM or 30 µM. purified furin, fluorogenic substrate cleavage. AID 463115. actives 0.061% (n = 220,000); in the data active = inhibition above about 25%
Target sequence (P09958 108-714 limits assumed): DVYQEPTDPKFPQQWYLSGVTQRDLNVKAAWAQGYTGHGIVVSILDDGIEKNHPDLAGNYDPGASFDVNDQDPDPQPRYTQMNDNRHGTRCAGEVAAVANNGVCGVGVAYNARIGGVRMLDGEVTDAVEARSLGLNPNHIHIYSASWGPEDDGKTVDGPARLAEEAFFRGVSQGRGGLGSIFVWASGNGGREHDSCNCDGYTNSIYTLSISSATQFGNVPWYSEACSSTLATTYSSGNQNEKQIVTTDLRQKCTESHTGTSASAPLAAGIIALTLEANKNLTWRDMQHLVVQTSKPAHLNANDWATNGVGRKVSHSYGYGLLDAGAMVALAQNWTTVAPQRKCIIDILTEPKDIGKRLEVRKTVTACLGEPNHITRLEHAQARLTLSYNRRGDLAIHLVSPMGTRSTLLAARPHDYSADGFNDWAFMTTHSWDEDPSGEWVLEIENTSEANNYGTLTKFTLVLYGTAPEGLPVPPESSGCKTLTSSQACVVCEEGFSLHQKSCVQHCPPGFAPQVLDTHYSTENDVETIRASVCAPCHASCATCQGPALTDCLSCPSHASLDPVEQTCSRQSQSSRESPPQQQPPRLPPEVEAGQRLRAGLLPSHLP
p47phox inh = blocks human p47phox regulatory protein of NADPH oxidases | P14598 | p47phox/p22phox peptide binding, fluorescence polarization, 2 h | inhibition, % at 24.7 µM | actives 0.53% (n = 220,000) | AID 1274;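 active = inhibition above about 30%, limit read from the data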;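 note: 0% = p47phox with labelled peptide and 100% = labelled peptide alone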
Wee1 stabilizer = inhibitors of human Wee1 degradation; P30291; HeLa Luc-Wee1K328M stability, luciferase luminescence; 100% = proteasome inhibitor MG132 effect; reporter increase, % at 5 µM; actives 1.2% (n = 220,000);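 active = activation above the mean of all tested compounds plus 3 SD, set per screening run, cut at about 8.8% in these data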;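 note: cells exposed to compound for 20 h before luminescence read; 0% = DMSO alone and 100% = MG132 at 30 µM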
PGE2 EP2 inh = EP2 receptor (human) inhibition; P43116; C6 glioma cells expressing human EP2, cAMP TR-FRET; cells stimulated with saturating PGE2; inhibition, % at 25 µM; actives 0.52% (n = 260,000);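 active = percent inhibition above 40 after rounding to a whole number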;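 note: rat C6 glioma host cells with rolipram phosphodiesterase inhibitor present; the protocol text gives 20 µM as final concentration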
HSV replic up = HSV replication enhancement | maximum fold increase | actives 0.005% (n = 220,000) | AID 1956 | HSV replication augmentation in cells, fold increase; in the data active = maximum fold increase above about 1.5; inconclusive = no clear call, values can overlap the other calls; tested in PC3 cells
EP2 mod = modulators of human EP2 prostaglandin E2 receptor; P43116; actives 0.83% (n = 260,000); EP2-expressing cells, cAMP HTRF FRET, PGE2 co-stimulation; induction, % at 25 µM; AID 940;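 active = compounds whose cAMP rise, as percent of the full-agonist control response, exceeds 60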;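 note: rat C6 glioma line stably carrying human EP2 under a CMV promoter; the protocol text gives 20 µM as final concentration; 100% = response of wells given 1 µM PGE2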
Numbers without * were called inactive; i = inactive; ? = inconclusive; . = no result shown; + = active, no number; ! = a repeat was not active.

SMILES	Furin inh	p47phox inh	Wee1 stabilizer	PGE2 EP2 inh	HSV replic up	EP2 mod
COc1ccc(C(C(=O)NC2CCCC2)N(C(=O)c2ccco2)c2cc(C)ccc2OC)cc1 (centres undefined)	.	.	.	10	.	15
O=C1N=C(N2CCOCC2)S/C1=C/c1cc2c(cc1[N+](=O)[O-])OCO2	-5	-3	9.1*	7	i	-4
Cc1sc2ncnc(SCC(=O)NNC(=O)Cc3ccccc3)c2c1C	.	.	.	10	.	23
COC(=O)c1ccc(C(=O)OC)c(NS(=O)(=O)c2cccs2)c1	.	.	.	8	.	17
Cc1ccnc(-n2cccc2CN(Cc2ccccc2)Cc2ccncc2)c1	.	.	.	8	.	50
COc1ccccc1-c1nc2ccccn2c1NC1CCCC1	.	.	.	8	.	26
COc1cc(CN2C(=O)[C@@H]3CCCN3C(=O)c3ccccc32)cc(OC)c1OC	.	.	.	3	.	-31
O=C1C(=Cc2cccn2-c2ccccc2)C(=O)c2ccccc21	-3	33*	0	4	i	5
Cc1c(C(=O)N2CCCC(c3ncncc3-c3ccncc3)C2)cnn1C (centres undefined)	.	.	.	.	.	28
COC(=O)c1ccccc1NC(=O)C12CC3CC(C1)CC(n1cnc(Cl)n1)(C3)C2	-21	3	1	12	i	62*
COc1ccc(Nc2nc3ccc(OC)cc3s2)cc1	-23	-1	-2	5	i	-37
O=c1oc(/C=C/c2ccco2)nc2ccccc12	.	.	.	29	.	-67
COc1ccccc1NC(=S)N(CCO)Cc1cc2ccc(C)cc2[nH]c1=O	.	.	.	13	.	-22
CC1C/C(=N/NC(=O)c2ccc(CSc3nc4ccccc4[nH]3)cc2)CC(C)(C)C1 (centres undefined)	-8	-19	5	4	i	13
CC1CCN(C(=O)c2cc3n(n2)C(C(F)(F)F)CC(c2ccco2)N3)C(C)C1 (centres undefined)	.	.	.	8	.	-45
O=C(NCc1nc(-c2cccnc2)n[nH]1)c1cc(F)cc(F)c1	.	.	.	10	.	-56
Cc1sc2ncn3c(SCC(=O)Nc4ccccc4-c4ccccc4)nnc3c2c1C	.	.	.	17	.	67*
C#CC1(NC(=O)NCCCC)CCCCC1	-33	57*	4	5	i	8
COc1ccccc1CNc1n[nH]c2nc(C)cc(C)c12	.	.	.	9	.	-69
COCCNC(=O)/C(C#N)=C/c1ccc(OC(=O)c2cccs2)c(OC)c1	-1	113*	1	5	i	-62
O=C(CSc1nnc(-c2ccc(F)cc2)c2ccccc12)Nc1ccccc1	-19	-41	10*	6	i	59
Clc1ccc(OCc2cn3cccnc3n2)c2ncccc12	-13	-3	11*	31	i	-34
COc1ccc(NC(=O)Cn2nnc(-c3ccccc3NC(=O)c3cccs3)n2)cc1	-13	-18	-1	3	i	-3
Cc1ccc(C(=O)OCCc2c(C)[nH]n(-c3ccccc3)c2=O)cc1	-19	102*	-2	9	i	9
CCc1nnc(NCC(=O)N2CCc3ccccc32)s1	-9	+	-1	8	i	15
SMILES	Furin inh	p47phox inh	Wee1 stabilizer	PGE2 EP2 inh	HSV replic up	EP2 mod
Oc1ccc(/C=N/Nc2cccc3cccnc23)c(O)c1	-8	-27	0	51*	i	-16
c1ccc(Nc2nc(NCc3ccco3)c3ccccc3n2)cc1	-15	-33	1	62*	i	-46
CCOc1ccc2[nH]c(=O)c(CN(Cc3cccnc3)C(=O)c3ccccc3Cl)cc2c1	.	.	.	72*	.	-16
Nc1nccc(-c2cc(-c3ccc(Cl)cc3Cl)no2)n1	-28	14	10*	3	i	1
CC(C)NC(=O)C1CCN(C(=O)c2ccc(Cl)cc2)CC1	.	.	.	11	.	-13
Cc1ccc(S(=O)(=O)N(Cc2ccc3c(c2)OCO3)Cc2cc3c(C)cc(C)cc3[nH]c2=O)cc1	.	.	.	5	.	-9
Cn1c(N)c(C#N)c2c(c1=S)CSC(C)(C)C2	-6	4	-2	14	i	-26
CC(=O)Nc1ccc2c(c1)C(=Nc1ccc(C(=O)O)cc1)c1ccccc1-2	.	.	.	59*	.	-7
Cc1ccc(C(=O)Nc2sc(C)c(C)c2C(=O)c2ccccc2)cc1	-20	-4	4	7	i	29
CC(C)OC(=O)c1ccc(NC(=O)C2C3CC4OC(=O)C2C4C3)cc1 (centres undefined)	-21	-2	9.8*	9	i	16
CCN1CCN(Cc2ccc(O)c3ncccc23)CC1	.	.	.	13	.	-21
N#Cc1c(NC(=O)c2cccnc2)sc2c1CCC2	-10	-3	6	12	i	-27
COc1ccc(C)cc1NC(=O)CSc1nc(C)nc2sc(C)c(C)c12	.	.	.	9	.	57
CCn1c(=O)c(C(=O)NCCc2ccccc2)c(O)c2ccccc21	-22	-2	-2	3	i	61*
CCOc1ccc(OCC)c(-c2c(=O)n(OCc3ccccc3Br)c3ccccc3[n+]2[O-])c1	-14	-9	-2	5	i	64*
COc1ccc(NC(=O)NC2CC3CCC(C2)N3Cc2ccco2)cc1 (centres undefined)	.	.	.	8	.	-43
CC(C)(C)c1ccc(CN2CCN([C@H](c3ccccc3)c3ccc(Cl)cc3)CC2)cc1	.	.	.	45*	.	15
CCOc1ccc2[nH]c(=O)c(CN(Cc3ccc(F)cc3)Cc3nnnn3C3CCCC3)cc2c1	.	.	.	7	.	61*
Cc1c(O)ccc(C(=O)CN2CCN(Cc3ccc4c(c3)OCO4)CC2)c1O	-1	-7	11*	10	i	-23
O=C(Nc1nnc(C(F)(F)F)s1)c1ccccc1Cl	.	.	.	8	.	-25
CC1(C)NC(=O)N(CCSc2ccc(Cl)cc2)C1=O	-18	4	3	10	i	-22
Nc1ccccc1Nc1cc(-c2ccccc2)nn1-c1ccccc1	-18	-17	-1	4	i	18
CCC(CC)C(=O)Nc1cccc(C(=O)Nc2nnc(C(F)(F)F)s2)c1	.	.	.	19	.	-6
N#C/C(=C\c1ccc(OCc2cccc(C(=O)O)c2)cc1)C(=O)NCc1ccco1	-7	-21	9.2*	9	i	21
COc1ccc(-n2ncc3c(=O)n(CC(=O)Nc4ccccc4C)cnc32)cc1	.	.	.	26	.	9
CCc1nnc(NS(=O)(=O)c2ccc(NC(=S)NC(=O)/C=C/c3ccc(OC)cc3)cc2)s1	-19	-28	2	104*	i	-9
Cc1ccc(Cl)cc1N1CCN(C(=O)c2ccc3nc[nH]c3c2)CC1	-7	123*	-2	5	i	-2
